Sampled rows, rich in hits. Any-hit rate of the full collection: about 11%.
Pf growth 48h = P. falciparum growth inhibition at 48 hours (one generation); P. falciparum luciferase growth in erythrocytes, 48 h; Potency, µM (highest dose often 28.7 µM), usual class: inhibitors; 310,000 compounds, 5.9% hits; AID 504832
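Luminescence readout; reporter = integrated firefly luciferase in P. falciparum. RBC culture at 2% hematocrit, 0.1% parasitemia final, 37 C/5% CO2; decreased signal taken as growth inhibition.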
AMA1 RON2 block = inhibitors of Plasmodium falciparum AMA1-RON2 interaction; AlphaScreen AMA1-biotinylated RON2 peptide binding; 360,000 compounds, 0.2% hits; Potency, µM (top dose mostly 58.2 µM), actives largely listed as inhibitors; also: nearly all actives have a fitted effect of over 45% in size
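AMA1 (3D7) with his tag at 25 nM final met compounds first, then biotinylated RON2 peptide at 25 nM; detection used donor plus acceptor beads, 10 µg/mL apiece, read by AlphaScreen after 30 min at room temperature.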
NS1 function inh = blocks influenza NS1 protein function; Potency, µM (titrated, usually from 46.1 µM); 270,000 compounds, 0.4% hits; AID 2326; calls by dose curve; also: actives are rising curves; nearly all actives have a fitted effect of over 50% in size
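A cell-based growth assay was used: compounds that relieve NS1-induced slow growth of budding yeast raise OD600. Assay medium was yeast nitrogen base with ammonium sulphate and -URA supplement, pH 6.0, with 2% galactose.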
Sm TGR block = S. mansoni TGR enzyme inhibition; Q962Y6; purified TGR, DTNB reduction, TNB absorbance 405 nm; Potency, µM (titrated, usually from 114 µM), actives largely listed as inhibitors; 360,000 compounds, 3% hits; AID 485364; also: nearly all actives have a fitted effect of over 60% in size
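Kinetic colorimetric format: TGR-catalysed, NADPH-driven DTNB reduction monitored via TNB absorbance. Enzyme dispensed at 20 nM; compound exposure 15 min at room temperature before reaction start.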
Pf growth 96h = inhibits malaria parasite growth, 96 h; P. falciparum luciferase reporter growth, 96 h; Potency, µM (top dose mostly 28.7 µM), usual class: inhibitors; 320,000 compounds, 6.9% hits
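Plates of compound plus infected erythrocytes (2% hematocrit, 0.05% parasitemia final) incubate 96 hours, 37 C, 5% CO2. Detection reagent added; reduced luminescence from the parasites' luciferase reporter flags inhibition.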
A number is an active result; – = inactive; ? = inconclusive; · = no result shown; [ ] = another dose, or the depositor's remark. Unless noted, calls follow the shape of the dose curve; as a rule, active = well fitted curve in the direction sought with a large enough effect; inconclusive = small, poorly fitted or top-dose-only effect, or another doubt; inactive = no such curve, though single readings can be large; an effect the other way counts as inactive or inconclusive.

SMILES | Pf growth 48h | AMA1 RON2 block | NS1 function inh | Sm TGR block | Pf growth 96h
O=C(Nc1ccc(O)c(-c2nc3ccccc3o2)c1)c1ccco1 | · | · | · | – | ·
O=C(NCCN1CCC(n2c(=O)[nH]c3ccccc32)CC1)c1ccc(Cl)cc1Cl | · | – | · | · | ·
NS(=O)(=O)c1ccc(NC2=CC(=O)C(=O)c3ccccc32)cc1 | ? | – | – | – | 10.4µM
CCCS(=O)(=O)NC(=O)C1(C)CCCN(C(=O)c2ccc(F)c(Cl)c2)C1 (stereo unspecified) | · | – | · | · | ·
COCCN1C(=O)C(=O)/C(=C(/O)c2ccc(OC(C)C)cc2)C1c1cccnc1 (stereo unspecified) | – | – | – | – | 15µM
COc1ccc(-n2c(COc3cccc(C)c3)nnc2SCC(=O)O)cc1 | – | – | – | – | ?
O=C(NCCC1=CCCCC1)C(c1ccccc1)c1ccccc1 | ? | – | – | – | ?
CCN(CC)c1nc(N)c2c(N)nc3c(c2c1C#N)CC(c1ccccc1)O3 (stereo unspecified) | 2.3µM | – | – | – | ·
Cn1cc(S(=O)(=O)N2CCCC2)cc1C(=O)NCc1ccc(Cl)cc1 | – | – | – | – | ?
Cc1noc(C)c1NC(=O)N(C)C[C@H]1Oc2ccc(NC(=O)NC(C)C)cc2C(=O)N([C@H](C)CO)C[C@@H]1C | · | – | · | · | ·
N#C/C(=C/c1cccs1)c1nc2ccccc2[nH]1 | ? | – | – | – | ?
Cc1c(C)c(C)c(S(=O)(=O)NCCC(=O)N2CCN(Cc3ccc(C#N)cc3)CC2)c(C)c1C | – | – | · | – | –
CCCc1cc(=O)n2[nH]c(NCc3c(Cl)cccc3Cl)nc2n1 | – | – | – | – | ·
Clc1ccc(C[n+]2cc(-c3ccccc3)n3c2CCCCC3)c(Cl)c1 | 0.738µM | – | – | – | 2.62µM
COC(=O)c1ccc(OC(=O)c2ccncc2)cc1O | – | – | – | 44.7µM | –
Cn1c(O)c(C(c2ccccn2)c2c(O)n(C)c(=S)n(C)c2=O)c(=O)n(C)c1=S | – | ? | – | 22µM | –
CC1CC(C)CN(Cc2nc(N)nc(Nc3ccc4ccccc4c3)n2)C1 (stereo unspecified) | 11.7µM | – | – | – | ·
COc1ccc(S(=O)(=O)N(Cc2ccccc2)Cc2nc(-c3ccccc3)no2)cc1 | 13µM | – | – | – | ·
CCCCCc1cc(=O)oc2c(C(CCN3CCCC3)c3ccc(N(C)C)cc3)c(OC)cc(OC)c12 (stereo unspecified) | ? | 8.9µM | – | – | 9.3µM
COc1ccc(N2CCN(C(=O)Cn3c(=O)[nH]c4ccccc4c3=O)CC2)cc1 | – | · | · | ? | 10µM
COc1ccc(NC(=O)C(c2ccccc2)N(C)C(=O)c2ccc(=O)[nH]c2)cc1 (stereo unspecified) | – | – | – | – | 1µM
CN(C)S(=O)(=O)c1cccc(COC(=O)c2cc([N+](=O)[O-])ccc2N2CCOCC2)c1 | 13.1µM | – | · | – | 10.4µM
CC(C)N(C(=O)Cn1cc(S(=O)(=O)CC(=O)Nc2ccccc2)c2ccccc21)C(C)C | ? | – | – | – | 8.3µM
Cc1onc(-c2c(Cl)cccc2Cl)c1C(=O)NCc1ccccn1 | – | – | – | – | 2.08µM
CCn1c(CNC(=O)c2cccs2)nnc1SCC(=O)Nc1cc(Cl)ccc1C | ? | – | – | – | ?
SMILES | Pf growth 48h | AMA1 RON2 block | NS1 function inh | Sm TGR block | Pf growth 96h
CCOC(=O)c1c(S(=O)(=O)N2CCC(C)CC2)c(C)n(C)c1C | – | – | ? | – | 8.28µM
O=C(c1ccc(S(=O)(=O)N2CCCCC2)cc1)N1CCCc2ccccc21 | ? | – | – | – | 13µM
N#Cc1cc2c(nc1SCC(=O)Nc1cc(Cl)ccc1Cl)C1CCN2CC1 | ? | – | – | – | ?
O=C1/C(=C/c2ccccc2)[C@@H](NC2CCCCC2)c2ccccc21 | · | · | – | · | ·
COc1ccc2c(c1)c1nc3ccccc3nc1n2Cc1ccc(OC(C)C)c(OC)c1 | 11.7µM | – | – | – | ?
COc1ccc(NC(=O)CC2C(=O)N(CCc3ccccc3)C(=S)N2Cc2cccnc2)cc1 (stereo unspecified) | 12µM | – | – | – | 13µM
Cc1cc(F)ccc1NC(=O)c1cc(S(=O)(=O)N2CCc3ccccc32)cn1C | ? | – | – | – | 10µM
CSc1ccc(COC(=O)c2cc([N+](=O)[O-])ccc2N2CCOCC2)cc1 | ? | ? | · | – | ?
CCOC(=O)c1c(NC(N)=O)sc(C)c1C | – | – | – | – | ·
CCN(CC)S(=O)(=O)c1ccc(NC(=O)c2ccc(Cl)nc2)cc1 | ? | – | – | – | 4.7µM
CCCOc1ccc(Cc2c(Cl)nc(SC)nc2OC)cc1 | – | – | – | – | –
Cc1cccc(NC(=O)CSCC(=O)Nc2cccc3ncccc23)c1 | ? | – | · | – | –
Cc1ccc(NS(=O)(=O)c2ccc(Br)s2)nc1 | – | – | – | 16µM | –
FC(F)Oc1ccc(-n2cc(-c3ccc(Cl)cc3)[n+]3c2CCCCC3)cc1 | 1.5µM | – | – | – | ?
Cc1cc(CNC(=S)Nc2ccc(Br)cc2Cl)nn1C | – | – | – | 7.9µM | –
COC(=O)c1c(N2C(=O)CC(Sc3ccccc3C(=O)O)C2=O)sc(C)c1C (stereo unspecified) | ? | – | – | 4.47µM | –
CC1(C(=O)N2CCC(CC3CC(c4cccc(Br)c4)=NO3)(C(=O)NCC3CCCCC3)CC2)CC1 (stereo unspecified) | ? | – | – | – | 2.9µM
CCCOc1ccc(C(=O)Nc2cccc(-c3nc4ccccc4[nH]3)c2)cc1 | · | · | · | – | ·
CCOc1ccccc1NC(=O)c1ccc(Cl)c(NC(=O)CC(c2ccccc2)c2ccccc2)c1 | ? | – | – | – | 9.28µM
O=C(c1ccco1)N1CCN(c2ccnc3cc(Cl)ccc23)CC1 | ? | – | – | · | –
CC(=O)C(C(C)=O)C(c1ccccc1)c1nc2ccccc2[nH]c1=O (stereo unspecified) | – | – | – | – | –
CCN1C(c2ccc(F)cc2)=CS/C1=C(\C#N)c1nnc2n1-c1ccccc1SC2 | · | – | – | –[11.4 µM] | –
COC1OC2COC(c3ccccc3)OC2C(OC(C)=O)C1OC(C)=O (stereo unspecified) | · | – | · | · | ·
COc1ccc(C(CCN2CCCC(C)C2)c2c(OC)cc(OC)c3c2OC(=O)CC3c2cc(OC)c(OC)c(OC)c2)cc1 (stereo unspecified) | 12µM | – | – | – | 10µM
COc1ccc(NC(=S)c2ccncc2)cc1 | – | – | – | – | 10µM
CC(C)Sc1oc(-c2ccco2)nc1S(=O)(=O)c1ccc(F)cc1 | ? | – | – | 18µM | 15µM
CCOc1ccc(C(=O)c2cn(CC(=O)Nc3ccc(C)c(C)c3)c3ccc(OCC)cc3c2=O)cc1 | · | · | · | – | ·
CCc1ccc(CNc2ncnc3c2nc2n3CCCC2)cc1 | · | · | · | – | ·

Screens from PubChem BioAssay.
